# Values without a mark were called inactive.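 Rule for the calls: active = viability at or under a set limit in both replicates, limit being median viability minus 3 SD (cut at about 48% in these data, passing the limit was not always enough); inconclusive = at or under the limit in just one replicate; inactive = at or above the limit in both replicates.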
# Experiment: H69AR cell proliferation blockers – human, duplicate replicates, primary screen (AID 580);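 note: 100% = mean luminescence of untreated wells and 0% = no signal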
# Conditions: H69AR lung tumor cells viability, ATP luminescence, 72 h; at 10 µM; active compounds read low
row,SMILES,viability
1,Cn1c(=O)[nH]c(=O)c2[nH]c(NCCCN3CCOCC3)nc21,101%
2,COc1ccc(CN(Cc2nc3ccccc3c(=O)[nH]2)C(=O)NC2CCCCC2)cc1,90.2%
3,O=C(Nc1ccncc1)c1cncc(Br)c1,100%
4,COc1ccc(C(=O)Nc2ccc(C)cn2)c(OC)c1,85.4%
5,C/C(=N\O)C(C)/[N+]([O-])=C/c1nc(C)c(C)n1O (stereo unspecified),92.8%
6,CCC(C)(C)NC(=O)C(c1ccco1)N(C(=O)Cn1nnc2ccccc21)c1ccc2c(c1)OCO2 (stereo unspecified),105%
7,COc1ccc(OC)c(S(=O)(=O)N2c3ccccc3CC2C)c1 (stereo unspecified),89.4%
8,O=C(COc1ccccc1)Nc1ccc(-c2nnc(-c3ccco3)o2)cc1,95.5%
9,Cc1ccc(-c2noc(CCC(=O)NCC3CCN(Cc4cccc(C)c4)CC3)n2)cc1,84.6%
10,CCOc1cc(C(=O)N2CCN=C2SC)cc(OCC)c1OCC,105%
11,COc1ccc(-n2c(=O)c3c4c(sc3n3c(C)nnc23)CCCC4)cc1,96.5%
12,COc1ccc(CCNC(=O)c2cc(-c3cc(C)c(C)cc3O)n[nH]2)cc1OC,77%
13,CCC(Oc1ccc2ccccc2c1)C(=O)O (stereo unspecified),80.1%
14,O=C(O)C1CC=CCC1C(=O)Nc1cc(Cl)ccc1Cl (stereo unspecified),93.5%
15,O=C(c1cnn2c(C(F)F)cc(C3CC3)nc12)N1CCOCC1,113%
16,O=C(CSCCSCC(=O)c1ccco1)c1ccco1,101%

# — PubChem BioAssay
